Assay [1] in a line: compound effects on lung adenocarcinoma cell viability – A549, calcein-AM fluorescence, 48 h, basal, profiling panel (AID 1162). Also: test concentration not given here. As to conditions: higher = more signal.
Assay [2] can be described thus: compound effects on differentiated 3T3-L1 adipocyte viability – cell-based, 3T3-L1 adipocytes, calcein-AM fluorescence, 48 h, basal, profiling panel (AID 1163). Also: test concentration not given here. The note with it: 3T3-L1 adipocytes viability, higher = more signal.
The nature of assay [3]: compound effects on hepatocellular carcinoma cell viability – HepG2, calcein-AM fluorescence, 48 h, basal, profiling panel (AID 1164). Also: test concentration not given here. The note with it: higher = more signal.
Assay [4] in a line: compound effects on multiple myeloma cell viability – MM1S, calcein-AM fluorescence, 48 h, basal, profiling panel (AID 1165). Also: test concentration not given here. As to conditions: higher = more signal.
The nature of assay [5]: calcein-AM signal in unstimulated myeloma cells – cell-based, calcein-AM fluorescence, 48 h, PK04 Diversity Set, profiling panel (AID 1166).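 Also: cells grown under basal conditions without added stimulus; test concentration not given here.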 As to conditions: RPMI8226 myeloma viability, higher = more signal.
The nature of assay [6]: JC-1 mitochondrial signal, unstimulated HepG2 cells – cell-based, JC-1 fluorescence, 24 h, 100 nL compound, profiling panel (AID 1167). Also: test concentration not given here. As to conditions: HepG2 mitochondrial potential, higher = more signal.
Assay [7] can be described thus: JC-1 mitochondrial signal, unstimulated adipocytes – cell-based, JC-1 fluorescence, 3T3-L1 adipocytes, 24 h, 100 nL compound, profiling panel (AID 1168). Also: test concentration not given here. The note with it: JC-1 mitochondrial fluorescence, higher = more signal, called active from +8 up or from −8 down.
Assay [8] can be described thus: JC-1 mitochondrial signal, unstimulated myeloma cells – cell-based, JC-1 fluorescence, RPMI8226, 24 h, 100 nL compound, profiling panel (AID 1169). Also: test concentration not given here. As to conditions: JC-1 mitochondrial potential fluorescence, higher = more signal.
Assay [9] can be described thus: JC-1 mitochondrial signal, unstimulated MM1S myeloma – cell-based, JC-1 fluorescence, 24 h, 100 nL compound, profiling panel (AID 1170). Also: test concentration not given here. The note with it: MM1S mitochondrial potential, higher = more signal.
A short description of assay [10]: resazurin metabolic signal in A549 cells – cell-based, resazurin fluorescence, 24 h, PK04 Diversity Set, profiling panel (AID 1171). Also: test concentration not given here. The note with it: A549 viability, higher = more signal, called active from +8 up or from −8 down. Background: Resazurin is reduced to fluorescent resorufin, in cell work by metabolically active cells.
Assay [11] can be described thus: resazurin metabolic signal in HepG2 cells – cell-based, resazurin fluorescence, 24 h, PK04 Diversity Set, profiling panel (AID 1172). Also: test concentration not given here. As to conditions: HepG2 viability, higher = more signal.
Assay [12] is described as follows: budding yeast growth changes without added modifier – OD600, strain BY4716, 24 h, basal condition, primary screen (AID 1173). As to conditions: S. cerevisiae BY4716 growth, OD600, 24 h; higher = more signal, called active from +8 up or from −8 down.
Assay [13] is described as follows: viability profiling in MM1S myeloma cells – cell-based, resazurin fluorescence, basal, 24 h, PK04 Diversity Set, profiling panel (AID 1174). Also: test concentration not given here. As to conditions: higher = more signal, called active from +8 up or from −8 down.
Assay [14] deals with Dihydroorotate dehydrogenase (quinone), mitochondrial (Plasmodium falciparum (isolate 3D7)) (UniProt Q08210). Briefly: inhibition of P. falciparum DHODH – biochemical, C-terminal His tag, absorbance 600 nm, primary screen (AID 1175).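 Also: recombinant parasite enzyme with a five histidine tag at its C terminus; test concentration not given here.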 The note with it: PfDHODH enzyme, DCIP absorbance 600 nm; higher = more signal, called active from +8 up or from −8 down.
Sequence of Dihydroorotate dehydrogenase (quinone), mitochondrial (Plasmodium falciparum (isolate 3D7)) (Q08210 whole entry, looked up): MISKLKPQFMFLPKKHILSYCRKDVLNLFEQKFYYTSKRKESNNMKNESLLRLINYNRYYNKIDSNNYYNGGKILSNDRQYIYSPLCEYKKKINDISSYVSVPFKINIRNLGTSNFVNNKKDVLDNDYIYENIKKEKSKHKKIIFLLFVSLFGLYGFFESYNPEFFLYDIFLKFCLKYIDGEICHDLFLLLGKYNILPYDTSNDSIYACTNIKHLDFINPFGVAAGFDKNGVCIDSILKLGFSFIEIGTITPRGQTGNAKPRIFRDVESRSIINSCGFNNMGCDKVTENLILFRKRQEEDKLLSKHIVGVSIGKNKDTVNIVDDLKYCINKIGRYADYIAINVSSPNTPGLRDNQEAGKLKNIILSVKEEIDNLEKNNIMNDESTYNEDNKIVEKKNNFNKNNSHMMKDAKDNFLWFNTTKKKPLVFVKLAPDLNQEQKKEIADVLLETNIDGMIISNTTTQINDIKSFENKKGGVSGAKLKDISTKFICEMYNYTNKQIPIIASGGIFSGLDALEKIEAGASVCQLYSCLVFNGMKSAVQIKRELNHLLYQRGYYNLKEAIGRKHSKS
Assay [15] in a line: inhibition of PAO1 biofilm formation – strain PAO1, LB-PBS medium, absorbance 600 nm, primary screen (AID 1176). Also: test concentration not given here. The note with it: P. aeruginosa PAO1 growth/biofilm, A600, 12 h; higher = more signal.
Assay [16] can be described thus: growth modulation of vineyard yeast isolate – strain RM11-1a, OD600, basal, 24 h, primary screen (AID 1177).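 Also: cultures grown under basal conditions with no added stressor; test concentration not given here.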 The note with it: S. cerevisiae RM11-1a growth, OD600, 24 h; higher = more signal, called active from +8 up or from −8 down.
Assay [17] is described as follows: growth of efflux-deficient E. coli DRC39 – strain DRC39, OD650, 24 h, E. coli filamentation inducers, primary screen (AID 1178).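 Also: growth measured as culture turbidity by optical density at 650 nm; test concentration not given here.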 The note with it: E. coli DRC39 acrAB, higher = more signal, called active from +8 up or from −8 down.
Assay [18] can be described thus: growth of efflux-deficient E. coli DRC39 – strain DRC39, OD650, 48 h, E. coli filamentation inducers, primary screen (AID 1179).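 Also: screen aims at cell division blockers that make cells filament.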 As to conditions: E. coli DRC39 delta-acrAB growth, higher = more signal, called active from +8 up or from −8 down.
Assay [19] in a line: viability profiling in RPMI8226 myeloma cells – cell-based, resazurin fluorescence, basal, 24 h, PK04 Diversity Set, profiling panel (AID 1180).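 Also: RPMI8826 multiple myeloma cell line at 5000 cells per well; test concentration not given here.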 The note with it: higher = more signal.
The target in assay [20] is E3 ubiquitin-protein ligase XIAP (Homo sapiens) (UniProt P98170). The assay can be described thus: small molecules binding XIAP protein – biophysical, small-molecule microarray, fluorescence 635 nm, primary screen (AID 1181).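 Also: score merges 667 nm emission and signal to noise over triplicate slides.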 The note with it: higher = more signal.
Sequence of E3 ubiquitin-protein ligase XIAP (Homo sapiens) (P98170 whole entry, looked up): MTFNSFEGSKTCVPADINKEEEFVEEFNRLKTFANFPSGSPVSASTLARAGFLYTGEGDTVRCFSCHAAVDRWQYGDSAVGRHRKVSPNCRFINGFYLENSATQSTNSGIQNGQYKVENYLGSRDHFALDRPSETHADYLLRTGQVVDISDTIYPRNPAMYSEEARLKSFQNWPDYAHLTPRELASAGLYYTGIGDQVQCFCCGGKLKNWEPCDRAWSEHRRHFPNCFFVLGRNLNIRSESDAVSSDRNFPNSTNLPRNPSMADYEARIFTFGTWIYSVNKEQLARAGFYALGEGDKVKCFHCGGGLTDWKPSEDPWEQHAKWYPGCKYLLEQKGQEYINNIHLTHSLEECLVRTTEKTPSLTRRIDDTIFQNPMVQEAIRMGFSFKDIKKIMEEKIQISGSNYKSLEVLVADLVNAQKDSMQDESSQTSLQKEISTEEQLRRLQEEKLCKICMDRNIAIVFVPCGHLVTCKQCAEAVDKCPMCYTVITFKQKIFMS

The values below come from PubChem BioAssay.

Calls of active or inactive are those of the source. Unless noted, no rule for the calls is given here.

Consider `COCC(=C=CC[C@@H](O)c1cccc(OCCO)c1)C[C@@H](O)COCc1ccccc1`, for which the z-score in [1] was 1.06; in [2], 1.08; in assay [3], 1.41; in assay [4], 1.16; in assay [5], 0.34; in assay [6], 0.638. Besides, the z-score in assay [7] is 0.362 (inactive); in [8], 0.539; in [9], 0.532; in [10] it was 0.244 (inactive); in assay [11], 0.744; in assay [12], -0.353 (inactive). The z-score in assay [13] was 0.629 (inactive); in [15], 0.13 (inactive); in assay [16] it was -2.24 (inactive); in [17], 0.481 (inactive); in assay [18], 0.392 (inactive); in assay [19], 0.629. Moreover, the composite z-score in [14] was -2.13 (inactive); in assay [20] it was 1.16.

With `COC(=O)[C@@]1(CCC(=O)OC(C)(C)C)N=C(c2ccc(OCCCO)cc2)O[C@H]1c1ccccc1CN=[N+]=[N-]`, the z-score was -1.06 in assay [1]; -1.3 in assay [2]; -2.51 in assay [3]; -3.2 in assay [4]; -3.95 in assay [5]; -1.7 in [6]. Moreover, the z-score in assay [7] was -0.472 (inactive); in [8], -1.12; in assay [9], -1.73; in assay [10], -0.227 (inactive); in assay [11], 0.118; in [12], 0.696 (inactive). The z-score was -1.79 (inactive) in assay [13]; 0.563 (inactive) in assay [15]; 1.56 (inactive) in [16]; 0.224 (inactive) in assay [17]; -0.0915 (inactive) in assay [18]; -2.11 in [19]. The composite z-score was 0.507 (inactive) in assay [14] and 0.165 in [20].

`COc1ccc(C#Cc2ccc3c(c2)[C@]2(C(=O)N3)[C@H](c3ccc(OCCO)cc3)N3[C@H](c4ccccc4)[C@H](c4ccccc4)OC(=O)[C@H]3[C@@H]2C(=O)O)cc1`: the z-score was 0.325 in assay [1]; 1.33 in assay [2]; 0.712 in assay [3]; -3.1 in assay [4]; -4.59 in assay [5]; -4 in assay [6]. Moreover, the z-score is -4.96 (inactive) in [7]; -1.19 in assay [8]; -1.99 in assay [9]; 0.721 (inactive) in [10]; 1.24 in assay [11]; 1.85 (inactive) in assay [12]. The z-score in assay [13] was -0.103 (inactive); in [15], 2.25 (inactive); in assay [16] it was 1.73 (inactive); in assay [17], 1.22 (inactive); in assay [18], 0.0805 (inactive); in assay [19], 0.149. In addition, the results for the composite z-score in [14] and in [20] were -12.9 (active) and 0.158, respectively.

Turning to `C#CCN(C/C=C/c1ccccc1)[C@H](CO[Si](C)(C)C(C)(C)C)c1ccccc1`, the z-score in assay [1] was -0.909; in assay [2], -0.0156; in [3] it was -0.676; in assay [4] it was -0.848; in [5], -2.58; in assay [6], -2.55. In addition, the z-score in [7] is 0.155 (inactive); in assay [8] it was -0.352; in [9], 0.653; in assay [10], 0.403 (inactive); in assay [11], -0.355; in assay [12], 0.571 (inactive). The z-score is -0.668 (inactive) in [13]; 0.167 (inactive) in assay [15]; 0.244 (inactive) in assay [16]; -1.38 (inactive) in [17]; -1.59 (inactive) in [18]; -0.764 in assay [19]. The composite z-score in assay [14] was -0.26 (inactive); in assay [20], -0.295.

In the case of `CCOC(=O)C1=CC[C@@H](c2ccc(F)cc2)N(S(=O)(=O)c2ccc(C)cc2)[C@H]1c1ccc([N+](=O)[O-])cc1`, the z-score in [1] is -0.606; in assay [2], -0.415; in assay [3] it was -0.661; in assay [4], -0.724; in [5] it was 0.192; in assay [6], 1.65. The z-score is -0.754 (inactive) in assay [7]; 0.235 in [8]; -0.862 in assay [9]; 1.8 (inactive) in [10]; 1.09 in [11]; 1.18 (inactive) in [12]. In addition, the z-score in assay [13] was 0.0003 (inactive); in [15], 0.0362 (inactive); in [16], 0.248 (inactive); in assay [17], 0.253 (inactive); in assay [18], 0.321 (inactive); in assay [19] it was -0.678. Further, the composite z-score in [14] is -0.554 (inactive); in assay [20] it was 0.0077.

As for `COCCCNC(=O)[C@@H]1c2ccccc2C(=O)N(Cc2cc(C(F)(F)F)cc(C(F)(F)F)c2)[C@H]1c1ccc(CO)cc1`, the z-score in [1] is 0.301; in assay [2], -0.458; in assay [3] it was 0.519; in assay [4], 0.514; in assay [5], -1.74; in [6], 0.983. Besides, the z-score was 0.385 (inactive) in assay [7]; -0.992 in assay [8]; 0.636 in [9]; -0.266 (inactive) in assay [10]; -0.249 in assay [11]; -0.65 (inactive) in assay [12]. Moreover, the z-score in assay [13] was -0.0193 (inactive); in assay [15] it was 0.196 (inactive); in assay [16], -0.432 (inactive); in assay [17], 0.153 (inactive); in assay [18], 0.304 (inactive); in [19] it was 0.431. Further, the values for the composite z-score in assay [14] and in [20] were 0.721 (inactive) and 0.0871, respectively.

`CCc1cccc(NC(=O)O[C@H]2[C@H](OC(=O)Nc3ccc4c(c3)OCO4)[C@H](OC(=O)Nc3ccc4c(c3)OCO4)[C@@H](OC)O[C@@H]2CO)c1`: the z-score was -1.45 in assay [1]; 1.16 in [2]; -1.35 in assay [3]; -2.42 in [4]; -2.17 in assay [5]; -1.56 in [6]. Further, the z-score in [7] is 0.248 (inactive); in assay [8], -1.15; in assay [9] it was -1.18; in assay [10] it was -2.33 (inactive); in assay [11] it was -0.585; in assay [12] it was 0.613 (inactive). Besides, the z-score in assay [13] is -1.44 (inactive); in assay [15], 0.317 (inactive); in [16], 1.97 (inactive); in assay [17] it was 1.65 (inactive); in assay [18], 0.853 (inactive); in assay [19], -1.47. Moreover, the results for the composite z-score in [14] and in assay [20] were -1.12 (inactive) and -0.184, respectively.

As to `NC(=O)[C@@]1(CCS(=O)(=O)c2ccccc2)COC(c2ccc(OCCCO)cc2)=N1`, the z-score was -0.339 in assay [1]; -0.519 in assay [2]; 0.344 in assay [3]; -0.0256 in [4]; 0.458 in assay [5]; -0.522 in assay [6]. Besides, the z-score in assay [7] was -0.762 (inactive); in assay [8] it was -0.436; in assay [9], -0.942; in assay [10], -0.721 (inactive); in assay [11], -0.285; in assay [12], 0.511 (inactive). Also, the z-score in assay [13] is -1.34 (inactive); in [15], -0.304 (inactive); in assay [16], 0.0637 (inactive); in [17], -0.223 (inactive); in [18], 0.491 (inactive); in assay [19] it was -0.318. Besides, the composite z-score in assay [14] was -0.809 (inactive); in assay [20], 0.291.

Consider `C=CCC(OC(C)=O)[C@@H]1[C@@H](N(Cc2cccc3ccccc23)C(=O)c2ccc(C)cc2)c2cc(OCCCO)ccc2N1C(=O)c1ccc2ccccc2n1` (stereo not given in full), for which the z-score in assay [1] was 0.375; in assay [2], 0.694; in assay [3], 1.14; in assay [4], 0.823; in assay [5], -0.473; in assay [6], 2.11. The z-score is 0.199 (inactive) in assay [7]; 0.187 in assay [8]; -1.25 in [9]; 0.34 (inactive) in [10]; 0.374 in assay [11]; -1.13 (inactive) in assay [12]. For the same molecule, the z-score in assay [13] is 0.36 (inactive); in assay [15], -0.877 (inactive); in [16] it was -1.88 (inactive); in assay [17] it was 0.257 (inactive); in assay [18] it was 0.91 (inactive); in assay [19] it was 0.78. The composite z-score in assay [14] was -1.35 (inactive); in [20], -0.0535.
